NPSR antag = blocks cAMP signaling of the human neuropeptide S receptor; CHO-NPSR cells, cAMP TR-FRET, antagonist mode; 220,000 compounds, 1% hits; Q6W5P4; Potency, µM (highest dose often 38.3 µM), inactives show top-dose activity change, negative = inhibition, hits mostly inhibitors; AID 1461; also: potency is read from the fitted curve at half-maximal effect; % is scaled to controls: 0 for no effect and ±100 for the full control effect; nearly all actives have a fitted effect of over 50% in size
Target sequence (Q6W5P4 whole entry, looked up): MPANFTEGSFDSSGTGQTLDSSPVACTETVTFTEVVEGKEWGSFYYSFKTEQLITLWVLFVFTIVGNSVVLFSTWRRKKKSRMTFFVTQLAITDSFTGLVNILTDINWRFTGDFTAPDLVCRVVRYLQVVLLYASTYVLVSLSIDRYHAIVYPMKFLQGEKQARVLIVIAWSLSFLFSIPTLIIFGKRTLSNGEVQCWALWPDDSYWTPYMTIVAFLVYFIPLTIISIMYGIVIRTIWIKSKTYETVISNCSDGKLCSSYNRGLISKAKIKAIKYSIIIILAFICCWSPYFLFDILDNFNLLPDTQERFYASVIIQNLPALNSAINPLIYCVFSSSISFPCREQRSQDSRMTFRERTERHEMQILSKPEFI
IMPase cell inh = cell-permeable inhibitors of inositol monophosphatase (IMPase); AID 901; 120,000 tested, under 10 active; inhibition (IP1 accumulation), % at 46.1 µM; P97697; CHO-M1 cells, IP1 accumulation, HTRF TR-FRET ratio; active = well fitted curve in the direction sought with a large enough effect in the signal ratio, not every such curve was filed as active; inconclusive = small, poorly fitted or top-dose-only effect, or a change in a side signal; inactive = no such curve, though single readings can be large or run the other way; the % refers to the signal ratio;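 also: cells stimulated with carbachol in lithium chloride buffer; plate controls were DMSO basal wells for no effect and reference inhibitor wells for full effect; higher means more IMPase inhibition seen as more IP1 and lower FRET ratio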
Target sequence (P97697 whole entry, looked up): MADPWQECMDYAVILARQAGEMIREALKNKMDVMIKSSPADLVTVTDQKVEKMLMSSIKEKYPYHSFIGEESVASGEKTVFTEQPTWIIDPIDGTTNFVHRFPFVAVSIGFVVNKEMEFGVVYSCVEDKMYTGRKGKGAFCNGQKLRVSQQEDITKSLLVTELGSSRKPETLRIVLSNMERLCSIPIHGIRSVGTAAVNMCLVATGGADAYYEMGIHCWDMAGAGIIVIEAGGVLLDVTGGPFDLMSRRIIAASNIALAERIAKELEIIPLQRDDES
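CHO-M1 cells (CHO stably expressing M1 receptor), compound up to 46 uM final, stimulated with carbachol (50 uM as added) in buffer with 50mM LiCl, pH 7.4, 30 min at 37C. Cytosolic IP1 read by TR-FRET; AC50 from Hill fits.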
HTT cytoprotect = cytoprotection in Huntington HTT-Q103 PC12 cell model. PC12 HTT-Q103 induced, cytoprotection, ATP luminescence, 40 h. AID 1471. Potency, µM (doses to about 56.4 µM), for inactives: cytoprotection (ATP increase), most hits filed as activators. 230,000 compounds, 0.14% hits; also: potency is read from the fitted curve at half-maximal effect; % of control where 0% means no effect; nearly all actives have a fitted effect of over 45% in size
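Stable PC12 Q103-GFP cells in serum-supplemented, phenol red-free DMEM; induction by tebufenozide at 100 nM final; compound dose series; cell viability quantified luminescently from ATP.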
HTT aggregate = inhibitors of mutant huntingtin aggregate formation in PC12 cells; AID 1688; PC12 HttQ103-GFP aggregates, Acumen cytometry, 40 h; 220,000 compounds, 1.1% hits; Potency, µM (highest dose often 46.1 µM), for inactives: at the top dose activity change, negative = inhibition, hits mostly inhibitors; also: potency is read from the fitted curve at half-maximal effect; % is scaled to controls: 0 for no effect and ±100 for the full control effect; nearly all actives have a fitted effect of over 60% in size
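Read-out: GFP aggregate count by laser scanning cytometer (488 nm excitation, 500-530 nm emission, 1–25 µm objects >6 SD above background). Cells: PC12, inducible HTTex1-Q103-GFP, 100 nM tebufenozide; compounds titrated.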
IMPase Li cell = cell-permeable IMPase inhibitors with lithium potentiation. CHO-M1 cells, IP1 TR-FRET (IP-One), carbachol + lithium. Potency, µM (series often up to 59.4 µM), for inactives: at the top dose activity, negative = IMPase inhibition, hits mostly inhibitors. 210,000 compounds, 0.35% hits;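 also: IP1 builds up when IMPase is blocked and the TR-FRET signal falls; potency is read from the fitted curve at half-maximal effect; plate controls were basal vehicle for no effect and high inhibitor control for full effect; nearly all actives have a fitted effect of over 50% in size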
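Concentration–response in CHO-M1 cells, lithium-potentiated; 30 min at 37C. IP1 detected by competitive TR-FRET after 10 min lysis at RT. Hill-fitted AC50.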
LMNA splice mod = modulators of lamin A splicing. HeLa LMNA splicing GFP/RFP minigene ratio, 48 h. Potency, µM (highest dose often 46.1 µM), for the others: top-dose ratio change, negative = inhibition, usual class: inhibitors. 200,000 compounds, 0.01% hits; active = well fitted inhibition curve with a large enough effect in the signal ratio, with a control signal flat, not every such curve was filed as active; inconclusive = small, poorly fitted or top-dose-only effect, or effect the other way, or a change in a side signal; the % refers to the signal ratio; also: potency is read from the fitted curve at half-maximal effect; % is scaled to controls: 0 for no effect and ±100 for the full control effect
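S3 HeLa stable clones carrying a lamin A-EGFP splicing minigene plus DsRed2 were seeded at 600 cells/well in Opti-MEM with 2% FBS, pin-dosed and incubated 48 h at 37°C. Acumen cytometry (488 nm) gave the GFP/RFP total-intensity ratio.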
* = called active by the depositor; ? = inconclusive; / = no result given; ! = not active in a repeat; [ ] = remark or other dose. Compounds with a hit are over-represented: about 1.6% of the library has one in this group of screens. Unless noted, calls follow the shape of the dose curve; as a rule, active = well fitted curve in the direction sought with a large enough effect; inconclusive = small, poorly fitted or top-dose-only effect, or another doubt; inactive = no such curve, though single readings can be large; an effect the other way counts as inactive or inconclusive.

SMILES | NPSR antag | IMPase cell inh | HTT cytoprotect | HTT aggregate | IMPase Li cell | LMNA splice mod
Cc1ccc(S(=O)(=O)N[C@@H](Cc2ccccc2)C(=O)CCl)cc1 | 20µM* | 9.7 | ? | ? | 34.7% | ?
C=C(C)COc1ccc2c(c1)CCC1C2CC[C@]2(C)C(=O)/C(=N/O)CC12 (stereo not given in full) | / | / | -20.0%[10 µM] | / | -12.1% | /
C=CCC(C)(O)c1ccccc1 (stereo not given) | / | / | / | / | 13.2% | /
CC(=O)OCC(=O)[C@@]12OC3(CCCC3)O[C@@H]1C[C@H]1[C@@H]3CCC4=CC(=O)C=C[C@]4(C)[C@@]3(F)[C@@H](O)C[C@@]12C | 3.98µM* | / | / | -20.0% | 9.2% | -5.3%
O=C(c1noc2c1CCCCC2)N1CCN(c2cccc(C(F)(F)F)c2)CC1 | / | / | / | / | / | -28.6%[46 µM]
Cc1csc(NC(=O)CSc2nc3ccccc3s2)n1 | -9.0%[46.1 µM] | 1.7 | 10.6%[10 µM] | -9.9% | 20.8%[38.3 µM] | -0.5%
COc1ccc(-c2cccc(C3CC=CC4C3C(=O)N(Cc3ccccc3)C4c3ccc(OC)c(Cl)c3)c2)cc1 (stereo not given) | 10µM* | / | -44.8%[10 µM] | ? | / | /
COc1ccc(-n2c(-c3ccc(Br)cc3)c[n+]3c2SC(C)C3)cc1 (stereo not given) | -5.5% | / | / | 10µM* | 24.7% | /
COc1ccc(-n2c(-c3ccc(Br)cc3)c[n+]3c2CCCCC3)cc1 | 1.6% | / | 12.7%[10 µM] | 2.24µM* | 15.4% | ?
OC[C@@H]1[C@@H](c2ccc(Cl)cc2)C(c2ccccc2)=NN1c1ccccc1 | / | / | -351.9% | / | 22.4µM* | /
Cc1ccc(N=Cc2ccc(O)cc2O)cc1F | -4.6%[46.1 µM] | 5.1 | 3.9% | 3.16µM* | 0.7%[38.3 µM] | 1.2%
COc1ccc(-c2cc3nc(-c4ccc(Br)cc4)cc(C(F)(F)F)n3n2)cc1 | / | -0.7 | / | / | / | /
CCCNC(=O)c1cc(-c2ccco2)on1 | -7.3%[46.1 µM] | ? | 1.58µM* | 7.0% | 7.4% | ?
COc1ccc(OC)c(S(=O)(=O)n2cnc3cc(C)c(C)cc32)c1 | ? | 1.8 | -2.9% | 4.5% | 15.5%[38.3 µM] | 0.9%
COc1c(-c2coc3cc4c(cc3c2=O)CC(O)C(C)(C)O4)ccc2c1C=CC(C)(C)O2 (stereo not given) | / | / | -357.2% | / | 17.1% | /
O=C(Nc1cccc(S(=O)(=O)N2CCCCCC2)c1)c1cc(=O)c2ccccc2o1 | -41.6% | / | -38.9% | 20µM* | 21.3% | -26.3%[46 µM]
CC(C)(C)c1ccc(-n2nc(C(N)=O)c(O)cc2=O)cc1 | -14.2% | / | -33.0% | 10.4% | -0.7% | /
Nc1nc(N)c2nc(CNc3ccc(C(=O)N[C@H](CCC(=O)O)C(=O)O)cc3)cnc2n1 | / | 0.0 | -21.2%[1.9 µM] | / | / | /
CC(=O)NCC(=O)OCC(=O)c1ccc(Cl)cc1 | 7.2% | / | 10.6% | 10.5% | 0.3% | /
CCC(C)C(N)C(=O)O (stereo not given) | / | / | 5.2% | -1.0% | / | /
CN(C)CCNC(=O)/C(=C/c1ccc(-c2ccc(Cl)cc2)o1)NC(=O)c1ccccc1 | -12.1% | / | -1.6%[0.074 µM] | 3.16µM* | 29.3% | ?
O=C(N/N=C/c1ccc2c(c1)OCO2)c1cc2ccccc2o1 | 3.7% | / | 9.9%[10 µM] | -15.0%[9.22 µM] | / | /
CCN(CC)c1ccc(C=Nc2cc(C)ccc2C)c(O)c1 | -21.5% | / | / | -13.8% | 3.0% | 1.1%
Cc1cccc(C)c1NC1=NC2(CCCCC2)N=C(N)N1 | -12.2%[46.1 µM] | 7.7 | 0.631µM* | / | 5.9%[38.3 µM] | -12.8%
Cc1ccc(C2(c3ccc(C)cc3)CC2C(=O)Nc2ccc([N+](=O)[O-])cc2O)cc1 (stereo not given) | ? | 5.5 | -68.0% | 7.08µM* | 26.2%[38.3 µM] | ?
SMILES | NPSR antag | IMPase cell inh | HTT cytoprotect | HTT aggregate | IMPase Li cell | LMNA splice mod
CC(C)c1noc2ncc(C(=O)c3cc(Cl)cc(Cl)c3O)cc12 | -9.9%[46.1 µM] | 3.6 | -16.7% | 11.2µM* | 26.1%[38.3 µM] | ?
CS(=O)(=O)Nc1ccccc1C(=O)Nc1ccccc1Cl | 7.0%[46.1 µM] | -4.4 | 35.5%[10 µM] | -10.9% | 0.9% | -9.9%
C[C@@H](c1ccccc1)N1C(=O)[C@@H]2[C@H]3C(=CC[C@H]2C1=O)C(=O)[C@H]1O[C@H]1[C@H]3O | / | / | -3.7%[10 µM] | / | / | /
COc1ccc(-n2nc3cc(C)c(NC(=S)NC(=O)c4ccccc4C)cc3n2)cc1 | ? | -10.0 | -8.7% | 4.6% | 12.6µM* | ?
C[C@H]1CN(CCO)CCN1c1ccccc1 | / | / | -3.8%[10 µM] | / | -15.7% | /
CC1(C)CC(=O)C(=Cc2cn(-c3ccccc3)nc2-c2ccc(Cl)cc2)C(=O)C1 | ? | -22.9 | -14.8% | 1.2% | -21.5%[38.3 µM] | -8.1%
C[C@@H]1NCC[C@H](CC(=O)O)[C@H]1CC(=O)O | / | / | 2.0%[10 µM] | / | -0.3% | /
CC(=O)Nc1sc(/C(C#N)=C/c2ccc(Cl)c(Cl)c2)nc1-c1ccc(C)cc1 | -35.3% | / | -18.3%[10 µM] | ? | 12.6µM* | ?
COC/C=C/C1=CC2=CC(=O)C(C)(OC(=O)c3cnc4ccccc4n3)C(=O)C2=CN1c1cccc(C#N)c1 (stereo not given) | / | / | 20.4%[10 µM] | / | -1.1% | -19.3%[9.22 µM]
O=C1N/C(=N\N=C\c2cccs2)SC1Cc1cccc(Cl)c1 (stereo not given) | -20.6% | / | / | -6.3% | 5.3% | -5.1%
O=C(COC(=O)c1ccccc1C(=O)c1ccc(Cl)c([N+](=O)[O-])c1)NC1CCCCCC1 | 10µM* | 9.3 | -95.5% | ? | 49.5%[38.3 µM] | ?
CC(/C=N/n1c(-c2cccnc2)n[nH]c1=S)=C\c1ccccc1 | ? | 3.9 | -33.4% | ? | -10.3%[38.3 µM] | 2.9%
O=c1c(O)c(-c2cccs2)oc2ccc(Cl)cc12 | 4.0%[46.1 µM] | -18.4 | 22.9% | 14.1µM* | -1.1%[38.3 µM] | ?
Cc1ccccc1N=Cc1cc2c(cc1O)OC(N)=C(C#N)C2c1ccccc1 (stereo not given) | ? | -5.6 | 25.6%[1.9 µM] | ? | -4.5% | ?
NS(=O)(=O)c1ccc(N=Nc2c(-c3ccccc3)[nH]n(-c3nc(-c4ccccc4)cs3)c2=O)cc1 | -3.2%[46.1 µM] | -0.9 | 21.7%[10 µM] | 5.62µM* | 1.7% | ?
CS(=O)(=O)Nc1ccccc1C(=O)Nc1cccc(Cl)c1 | -15.6%[46.1 µM] | 9.8 | 5.4%[10 µM] | 11.2µM* | -1.8% | ?
